Measurements as given in PubChem BioAssay (EPA / NIEHS).
Records with an inconclusive call do not appear. Active and inactive are the calls of the source. Rule for the calls, unless noted: active = hit-call score of the fitted dose curve at least 0.9, where 1 is the maximum; inactive = score below 0.9.

What was measured:
[1] = molecular target: Nuclear respiratory factor 1 (Homo sapiens) (UniProt Q16656); assay: ATG_NRF1_CIS: Attagene CIS-FACTORIAL HepG2 Assay for human Nuclear Respiratory Factor 1 (NRF1) Orphan Gene (AID 2282987); details: HepG2 NRF1 cis-element reporter, Attagene multiplex; actives raise or lower the signal
Method in brief: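 Reporter mRNA induction or loss in HepG2 cells after 24 h dosing; cis-regulated reporter constructs report endogenous transcription-factor activity. Quantified by RT-PCR/capillary electrophoresis fluorescence, DMSO-referenced.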

[2] = ATG_NFI_CIS: Attagene CIS-FACTORIAL HepG2 Assay for human Nuclear Factor I (NFI) (AID 2282989); details: HepG2 cis-regulatory reporter, NFI response element transcription; actives raise or lower the signal
Method in brief: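 HepG2 cells transiently transfected with cis-element-driven multiplexed reporter transcription units, dosed for 24 h. Reporter mRNA quantified by RT-PCR, fluorescent labelling, HpaI digestion and capillary electrophoresis; bidirectional fit versus DMSO baseline.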

[3] = molecular target: Myc proto-oncogene protein (Homo sapiens) (UniProt P01106); assay: ATG_Myc_CIS: Attagene CIS-FACTORIAL HepG2 Assay for human Myelocytomatosis (Myc) Proto-Oncogene Transcription Factor (AID 2282990); details: HepG2, Attagene cis-reporter transcription factor activity; actives raise or lower the signal
Method in brief: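 Read-out: fluorescent reporter mRNA fragments resolved by capillary electrophoresis after RT-PCR. Human HepG2 liver cells carried transfected cis-element reporter units and were dosed for 24 h. Gain or loss of signal fitted relative to DMSO baseline.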

[4] = ATG_NF_kB_CIS: Attagene CIS-FACTORIAL HepG2 Assay for human Nuclear Factor Kappa B (NF-kB) (AID 2282991); details: HepG2 Attagene cis-factorial NF-kB reporter mRNA; actives raise or lower the signal
Method in brief: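 DMSO served as negative control and baseline for bidirectional curve fitting. Transiently transfected HepG2 cells were dosed for 24 h, then reporter transcripts were measured by RT-PCR with capillary electrophoresis detection.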

[5] = ATG_NRF2_ARE_CIS: Attagene CIS-FACTORIAL HepG2 Assay for human Nuclear Factor Erythroid 2 Related Factor 2 (NFR2) response to Antioxidant Response Elements (ARE) (AID 2282992); details: HepG2 Attagene ARE/NRF2 reporter, transcription factor activity; actives raise or lower the signal
Method in brief: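 HepG2 cells transiently transfected with multiplexed cis-regulated reporter transcription units measure endogenous transcription factor activity. Reporter mRNA at 24 h is quantified by RT-PCR, fluorescent labelling and capillary electrophoresis, with bidirectional fitting relative to DMSO.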

[6] = ATG_Oct_MLP_CIS: Attagene CIS-FACTORIAL HepG2 Assay for human Octamer-Binding Transcription Factor (Oct) (AID 2282993); details: HepG2 Attagene cis-factorial Oct reporter, mRNA; actives raise or lower the signal
Method in brief: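 HepG2 cells transiently transfected with cis-promoter-driven multiplexed reporter transcription units, dosed for 24 h. Reporter mRNA quantified by RT-PCR, fluorescent labelling, HpaI digestion and capillary electrophoresis; bidirectional fits versus DMSO baseline.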

[7] = molecular target: Cellular tumor antigen p53 (Homo sapiens) (UniProt P04637); assay: ATG_p53_CIS: Attagene CIS-FACTORIAL HepG2 Assay for human p53 Transcription Factor (AID 2282994); details: HepG2 p53 cis-element reporter, Attagene mRNA; actives raise or lower the signal
Method in brief: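 HepG2 cells transiently transfected with multiplexed cis-regulated reporter transcription units read endogenous TF activity. After 24 h compound exposure, reporter mRNA was quantified by RT-PCR, fluorescent labelling, HpaI digestion and capillary electrophoresis; bidirectional fits versus DMSO baseline.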

[8] = molecular target: human Peroxisome Proliferator-activated Receptor alpha (PPARa), PPARA (gene 5465) (UniProt Q07869); assay: ATG_PPARa_TRANS: Attagene TRANS-FACTORIAL HepG2 Assay for human Peroxisome Proliferator-activated Receptor alpha (PPARa) (AID 2283001; active = hit-call score of the fitted dose curve at least 0.9, where 1 is the maximum)
Method in brief: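 HepG2 cells transiently transfected with multiplexed GAL4-UAS reporters driven by exogenous chimeric NR-Gal4 proteins; reporter mRNA measured after 24 h dosing. Read-out by RT-PCR, 6-FAM labelling, HpaI digestion and capillary electrophoresis; gain of signal versus DMSO.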

[9] = molecular target: human Retinoic Acid Receptor beta (RARb), RARB (gene 5915) (UniProt P10826); assay: ATG_RARb_TRANS: Attagene TRANS-FACTORIAL HepG2 Assay for human Retinoic Acid Receptor beta (AID 2283004; active = hit-call score of the fitted dose curve at least 0.9, where 1 is the maximum)
Method in brief: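 Readout is reporter mRNA induction: RNA reverse-transcribed, PCR-amplified, FAM-labelled, HpaI-cut and resolved by capillary electrophoresis. Transiently transfected HepG2 cells carrying exogenous NR–Gal4 chimeras were dosed for 24 h; activity fitted upward relative to DMSO.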

[10] = molecular target: Peroxisome proliferator-activated receptor gamma (Homo sapiens) (UniProt P37231); assay: ATG_PPARg_TRANS: Attagene TRANS-FACTORIAL HepG2 Assay for human Peroxisome Proliferator-activated Receptor-gamma (PPARg) (AID 2283007; active = hit-call score of the fitted dose curve at least 0.9, where 1 is the maximum)
Method in brief: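 Chimeric NR-Gal4 transactivation is measured in transiently transfected HepG2 cells by reporter mRNA induction at 24 h. Detection uses RT-PCR with fluorescent labelling and capillary electrophoresis; DMSO defines baseline.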

[11] = molecular target: Nuclear receptor subfamily 1 group I member 2 (Homo sapiens) (UniProt O75469); assay: ATG_PXR_TRANS: Attagene TRANS-FACTORIAL HepG2 Assay for human Pregnane X Receptor (PXR) (AID 2283008; active = hit-call score of the fitted dose curve at least 0.9, where 1 is the maximum)
Method in brief: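 HepG2 cells transiently transfected with multiple reporter units, here a PXR-GAL4 chimera driving a GAL4-UAS reporter; 24 h compound exposure. Reporter mRNA measured by RT-PCR, FAM labelling and capillary electrophoresis; gain of signal fitted against DMSO baseline.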

[12] = molecular target: human Peroxisome Proliferator-activated Receptor delta (PPARd), PPARD (gene 5467) (UniProt Q03181); assay: ATG_PPARd_TRANS: Attagene TRANS-FACTORIAL HepG2 Assay for human Peroxisome Proliferator-activated Receptor delta (PPARd) (AID 2283002; active = hit-call score of the fitted dose curve at least 0.9, where 1 is the maximum)
Method in brief: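 Read-out: reporter mRNA induction, quantified by fluorescent RT-PCR products resolved by capillary electrophoresis. Human HepG2 liver cells carried transiently transfected Gal4-UAS reporter constructs with chimeric NR-Gal4 fusions. Cells were dosed for 24 h; DMSO served as baseline.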

[13] = molecular target: Retinoic acid receptor alpha (Homo sapiens) (UniProt P10276); assay: ATG_RARa_TRANS: Attagene TRANS-FACTORIAL HepG2 Assay for human Retinoic Acid Receptor alpha (RARa) (AID 2283005; active = hit-call score of the fitted dose curve at least 0.9, where 1 is the maximum)
Method in brief: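 HepG2 transiently transfected with multiplex GAL4-UAS reporter units including a human RARa–GAL4 chimera; 24 h compound exposure. Reporter mRNA quantified by RT-PCR, 6-FAM labeling and capillary electrophoresis; gain of signal versus DMSO.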

[14] = molecular target: human Retinoic Acid Receptor gamma (RARg), RARG (gene 5916) (UniProt P13631); assay: ATG_RARg_TRANS: Attagene TRANS-FACTORIAL HepG2 Assay for human Retinoic Acid Receptor gamma (RARg) (AID 2283009; active = hit-call score of the fitted dose curve at least 0.9, where 1 is the maximum)
Method in brief: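 Transient transfection of HepG2 with multi-reporter constructs, then 24 h chemical treatment. Total RNA isolated, reverse-transcribed, PCR-amplified, fluorescently labelled and resolved by capillary electrophoresis; activity scored as mRNA induction versus DMSO.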

Measured: AC50

human Peroxisome Proliferator-activated Receptor delta (PPARd), PPARD (gene 5467), sequence (Q03181 whole entry, looked up, the tested form may be a part): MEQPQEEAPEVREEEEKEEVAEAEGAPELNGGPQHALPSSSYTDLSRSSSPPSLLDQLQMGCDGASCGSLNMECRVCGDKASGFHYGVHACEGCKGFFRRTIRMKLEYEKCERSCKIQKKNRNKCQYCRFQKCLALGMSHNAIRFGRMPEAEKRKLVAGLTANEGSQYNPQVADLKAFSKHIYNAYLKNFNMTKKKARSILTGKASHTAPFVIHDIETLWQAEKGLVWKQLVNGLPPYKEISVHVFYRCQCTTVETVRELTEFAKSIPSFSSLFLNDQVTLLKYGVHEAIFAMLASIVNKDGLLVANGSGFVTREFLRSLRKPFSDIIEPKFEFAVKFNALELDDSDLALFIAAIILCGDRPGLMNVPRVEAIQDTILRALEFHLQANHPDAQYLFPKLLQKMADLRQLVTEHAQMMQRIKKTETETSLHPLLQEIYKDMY
Peroxisome proliferator-activated receptor gamma (Homo sapiens), sequence (P37231 whole entry, looked up, the tested form may be a part): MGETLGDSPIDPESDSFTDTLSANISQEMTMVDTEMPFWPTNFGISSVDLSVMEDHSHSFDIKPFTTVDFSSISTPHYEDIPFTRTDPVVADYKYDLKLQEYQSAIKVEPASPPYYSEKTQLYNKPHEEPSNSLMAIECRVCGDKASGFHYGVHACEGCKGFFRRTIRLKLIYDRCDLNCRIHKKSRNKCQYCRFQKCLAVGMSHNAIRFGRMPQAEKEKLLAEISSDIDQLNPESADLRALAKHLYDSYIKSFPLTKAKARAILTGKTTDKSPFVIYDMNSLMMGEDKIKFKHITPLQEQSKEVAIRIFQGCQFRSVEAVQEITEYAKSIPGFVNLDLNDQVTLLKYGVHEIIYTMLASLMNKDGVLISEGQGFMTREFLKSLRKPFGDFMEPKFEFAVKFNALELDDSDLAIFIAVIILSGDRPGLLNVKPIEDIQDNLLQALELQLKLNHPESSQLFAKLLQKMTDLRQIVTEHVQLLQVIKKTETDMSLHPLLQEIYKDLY
human Retinoic Acid Receptor beta (RARb), RARB (gene 5915), sequence (P10826 whole entry, looked up, the tested form may be a part): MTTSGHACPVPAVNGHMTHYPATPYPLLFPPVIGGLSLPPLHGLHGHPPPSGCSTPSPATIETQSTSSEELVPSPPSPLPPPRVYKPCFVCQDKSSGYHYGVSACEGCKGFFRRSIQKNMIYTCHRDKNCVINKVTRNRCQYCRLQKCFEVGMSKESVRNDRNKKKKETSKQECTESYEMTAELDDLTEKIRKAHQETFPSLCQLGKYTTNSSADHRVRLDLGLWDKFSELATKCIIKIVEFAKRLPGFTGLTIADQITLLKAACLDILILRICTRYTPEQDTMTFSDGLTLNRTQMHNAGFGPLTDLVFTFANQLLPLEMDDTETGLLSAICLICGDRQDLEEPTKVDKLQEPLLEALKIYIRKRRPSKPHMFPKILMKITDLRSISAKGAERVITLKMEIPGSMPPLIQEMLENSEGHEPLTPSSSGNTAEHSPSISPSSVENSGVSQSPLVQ
Nuclear receptor subfamily 1 group I member 2 (Homo sapiens), sequence (O75469 whole entry, looked up, the tested form may be a part): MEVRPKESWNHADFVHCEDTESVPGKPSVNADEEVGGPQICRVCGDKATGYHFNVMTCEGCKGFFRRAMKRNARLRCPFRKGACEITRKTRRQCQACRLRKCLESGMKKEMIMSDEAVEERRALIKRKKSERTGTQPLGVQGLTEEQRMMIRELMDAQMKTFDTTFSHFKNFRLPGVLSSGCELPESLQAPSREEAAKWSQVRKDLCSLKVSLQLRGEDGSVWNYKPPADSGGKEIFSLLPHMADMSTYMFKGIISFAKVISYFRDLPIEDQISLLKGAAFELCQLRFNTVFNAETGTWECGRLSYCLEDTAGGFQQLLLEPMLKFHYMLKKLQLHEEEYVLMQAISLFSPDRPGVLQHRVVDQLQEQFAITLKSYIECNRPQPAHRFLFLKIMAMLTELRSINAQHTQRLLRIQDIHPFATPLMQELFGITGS
Nuclear respiratory factor 1 (Homo sapiens), sequence (Q16656 whole entry, looked up): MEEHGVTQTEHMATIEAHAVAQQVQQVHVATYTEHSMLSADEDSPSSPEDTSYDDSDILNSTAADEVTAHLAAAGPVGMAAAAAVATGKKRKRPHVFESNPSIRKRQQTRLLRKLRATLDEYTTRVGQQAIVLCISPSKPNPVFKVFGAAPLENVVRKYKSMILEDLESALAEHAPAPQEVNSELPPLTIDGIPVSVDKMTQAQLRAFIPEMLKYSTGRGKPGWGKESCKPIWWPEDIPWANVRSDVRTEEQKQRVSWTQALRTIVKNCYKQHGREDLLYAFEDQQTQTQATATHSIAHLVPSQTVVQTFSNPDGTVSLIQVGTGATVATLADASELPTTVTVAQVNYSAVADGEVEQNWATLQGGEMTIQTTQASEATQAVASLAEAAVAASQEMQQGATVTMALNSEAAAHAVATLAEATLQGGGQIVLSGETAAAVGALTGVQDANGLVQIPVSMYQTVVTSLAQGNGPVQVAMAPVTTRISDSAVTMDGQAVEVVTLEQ
Myc proto-oncogene protein (Homo sapiens), sequence (P01106 whole entry, looked up, the tested form may be a part): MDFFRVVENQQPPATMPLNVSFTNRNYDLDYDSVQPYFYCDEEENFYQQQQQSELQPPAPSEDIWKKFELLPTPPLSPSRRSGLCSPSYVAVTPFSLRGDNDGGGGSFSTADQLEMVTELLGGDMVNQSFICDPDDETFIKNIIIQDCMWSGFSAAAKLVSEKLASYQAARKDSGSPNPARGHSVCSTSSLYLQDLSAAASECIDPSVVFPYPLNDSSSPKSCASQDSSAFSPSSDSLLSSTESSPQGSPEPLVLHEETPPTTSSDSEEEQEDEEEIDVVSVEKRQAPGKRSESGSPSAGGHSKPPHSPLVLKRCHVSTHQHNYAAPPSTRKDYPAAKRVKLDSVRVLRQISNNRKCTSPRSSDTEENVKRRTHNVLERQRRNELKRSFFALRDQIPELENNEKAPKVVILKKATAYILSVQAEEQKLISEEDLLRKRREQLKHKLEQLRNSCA
Cellular tumor antigen p53 (Homo sapiens), sequence (P04637 whole entry, looked up): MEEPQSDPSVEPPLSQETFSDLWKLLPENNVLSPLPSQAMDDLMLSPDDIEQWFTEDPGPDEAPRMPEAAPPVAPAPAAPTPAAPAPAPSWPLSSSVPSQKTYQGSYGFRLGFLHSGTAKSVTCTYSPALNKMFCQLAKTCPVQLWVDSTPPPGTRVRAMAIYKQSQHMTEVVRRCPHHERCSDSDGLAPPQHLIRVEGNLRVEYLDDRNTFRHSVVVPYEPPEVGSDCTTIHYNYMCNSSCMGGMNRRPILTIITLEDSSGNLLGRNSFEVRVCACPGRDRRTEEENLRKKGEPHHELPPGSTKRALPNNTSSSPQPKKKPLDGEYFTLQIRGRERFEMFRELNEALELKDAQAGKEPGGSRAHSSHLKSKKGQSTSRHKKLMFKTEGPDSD
Retinoic acid receptor alpha (Homo sapiens), sequence (P10276 whole entry, looked up, the tested form may be a part): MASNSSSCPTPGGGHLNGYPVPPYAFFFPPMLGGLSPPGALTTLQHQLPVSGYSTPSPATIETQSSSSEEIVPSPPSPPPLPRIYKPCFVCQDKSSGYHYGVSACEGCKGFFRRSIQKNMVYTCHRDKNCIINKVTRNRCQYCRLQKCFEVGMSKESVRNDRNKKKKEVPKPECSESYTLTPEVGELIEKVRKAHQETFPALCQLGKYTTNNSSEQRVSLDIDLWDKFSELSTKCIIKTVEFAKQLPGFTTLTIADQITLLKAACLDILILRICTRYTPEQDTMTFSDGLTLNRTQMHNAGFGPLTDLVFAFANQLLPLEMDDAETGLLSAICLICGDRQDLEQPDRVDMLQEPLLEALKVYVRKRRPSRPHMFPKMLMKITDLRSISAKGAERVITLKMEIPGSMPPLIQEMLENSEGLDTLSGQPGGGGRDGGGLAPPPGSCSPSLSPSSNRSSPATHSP
human Retinoic Acid Receptor gamma (RARg), RARG (gene 5916), sequence (P13631 whole entry, looked up): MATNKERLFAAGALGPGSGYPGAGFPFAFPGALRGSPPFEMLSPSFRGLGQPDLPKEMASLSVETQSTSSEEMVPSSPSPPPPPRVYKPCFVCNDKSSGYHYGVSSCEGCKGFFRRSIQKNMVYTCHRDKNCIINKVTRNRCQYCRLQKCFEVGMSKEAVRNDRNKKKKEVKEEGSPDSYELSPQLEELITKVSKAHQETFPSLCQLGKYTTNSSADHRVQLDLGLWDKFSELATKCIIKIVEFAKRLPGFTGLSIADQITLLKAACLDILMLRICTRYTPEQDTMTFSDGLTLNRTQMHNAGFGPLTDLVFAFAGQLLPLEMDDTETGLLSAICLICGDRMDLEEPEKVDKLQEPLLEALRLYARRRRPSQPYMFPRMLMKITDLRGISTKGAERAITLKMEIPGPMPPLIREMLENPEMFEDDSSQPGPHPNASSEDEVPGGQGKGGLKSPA
human Peroxisome Proliferator-activated Receptor alpha (PPARa), PPARA (gene 5465), sequence (Q07869 whole entry, looked up, the tested form may be a part): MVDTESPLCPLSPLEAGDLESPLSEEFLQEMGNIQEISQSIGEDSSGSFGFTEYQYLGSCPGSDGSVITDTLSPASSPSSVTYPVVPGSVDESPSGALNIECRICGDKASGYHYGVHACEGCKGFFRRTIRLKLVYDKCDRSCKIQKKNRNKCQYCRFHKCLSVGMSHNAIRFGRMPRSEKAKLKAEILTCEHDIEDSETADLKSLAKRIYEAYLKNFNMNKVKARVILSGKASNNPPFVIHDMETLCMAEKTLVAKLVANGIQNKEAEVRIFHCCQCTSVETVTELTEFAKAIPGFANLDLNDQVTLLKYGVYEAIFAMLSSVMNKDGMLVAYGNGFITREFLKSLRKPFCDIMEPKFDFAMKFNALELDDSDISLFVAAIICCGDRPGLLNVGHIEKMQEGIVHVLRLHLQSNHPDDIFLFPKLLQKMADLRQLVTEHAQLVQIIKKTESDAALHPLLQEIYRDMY

CN(C)Cc1cc(CN(C)C)c(O)c(CN(C)C)c1
not listed: [12] | [13] | [14]
inactive: all other assays above

CC(C)OC(=O)c1ccccc1
not listed: [8] | [10] | [11]
inactive: all other assays above

Cc1cc(C)n(CO)n1
not listed: [8] | [10] | [11] | [13] | [14]
inactive: all other assays above

CCC1COC(=O)O1 (stereo not drawn)
not listed: [8] | [13] | [14]
inactive: all other assays above

C=C(C)C(=O)OCCOC(=O)C(=C)C
active: [10] 62.2 µM
not listed: [8]
inactive: all other assays above

O=C(O[C@@H]1Cc2c(O)cc(O)cc2O[C@@H]1c1cc(O)c(O)c(O)c1)c1cc(O)c(O)c(O)c1
not listed: [9] | [12] | [13]
inactive: all other assays above

O=C(O)/C=C/c1ccccc1
not listed: [8] | [9] | [13] | [14]
inactive: all other assays above

COc1nccnc1CC(C)C
not listed: [8] | [10] | [13]
inactive: all other assays above

CCc1occc(=O)c1O
inactive: [1] | [2] | [3] | [4] | [5] | [6] | [7] | [12]

C=CC(C)(O)CC/C=C(\C)CC (stereo not drawn)
active: [11] 6.12 µM
not listed: [8]
inactive: all other assays above

CCC(C)(O)CCCC(C)C (stereo not drawn)
not listed: [9] | [12] | [13] | [14]
inactive: all other assays above
